From PubChem BioAssay (NCI) come the findings set out here.

Compounds without any hit were thinned out: in the full panel of roughly 83,000, 20% have a hit.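 Growth was measured after 48 h exposure to one concentration of compound in 96-well plates. Values under 10 count as active.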 A number with no mark means an inactive call. Active and inactive are the calls of the source.

Some test systems named below: HCT-15 colon; HT29 colon; SNB-75 CNS; SNB-19 CNS; U251 CNS; SK-MEL-5 melanoma; UACC-62 melanoma; LOX IMVI melanoma; SK-MEL-28 melanoma; SK-MEL-2 melanoma; EKVX NSCLC; SN12C renal; UO-31 renal; TK-10 renal; ACHN renal; CAKI-1 renal; A498 renal; CCRF-CEM leukemia; MOLT-4 leukemia; PC-3 prostate.
Experiment in all cases: NCI-60 one-dose screen, 48 h (100 = growth as untreated, 0 = no growth, -100 = all killed)
Details in all cases: 10 µM unless noted

On to `Cn1c(=O)c2c(nc3n2CCN(CCc2ccc(OCCN4CCOCC4)cc2)C3)n(C)c1=O`, for which the growth in the assay with HCT-15 colon is 105%; with HT29 colon it was 107%; in the assay on SNB-75 CNS, 101%; with SNB-19 CNS it was 108%; with U251 CNS, 105%; with SK-MEL-5 melanoma, 94.2%. The growth was 98.8% in the assay on UACC-62 melanoma; 97% with LOX IMVI melanoma; 111% with SK-MEL-28 melanoma; 101% with SK-MEL-2 melanoma; 102% with EKVX NSCLC; 104% with SN12C renal. Moreover, the growth in the assay with UO-31 renal is 93.8%; in the assay on TK-10 renal, 104%; in the assay with ACHN renal it was 106%; in the assay on CAKI-1 renal it was 97.5%; with A498 renal it was 81.3%; with CCRF-CEM leukemia, 105%.
Regarding `COc1cc(C(=O)CCCl)ccc1O`, the growth with HCT-15 colon was 95.2%; in the assay on HT29 colon, 112%; in the assay on SNB-75 CNS, 85.8%; with SNB-19 CNS, 101%; in the assay on U251 CNS, 103%; with SK-MEL-5 melanoma, 103%. In addition, the growth in the assay with UACC-62 melanoma is 97.4%; in the assay with LOX IMVI melanoma it was 90.5%; with SK-MEL-28 melanoma it was 107%; with SK-MEL-2 melanoma, 114%; in the assay with EKVX NSCLC it was 93.7%; in the assay with SN12C renal, 95.6%. The growth in the assay on UO-31 renal is 90.9%; in the assay on TK-10 renal, 109%; in the assay with ACHN renal, 96.9%; in the assay with CAKI-1 renal, 90.2%; in the assay with A498 renal it was 106%; with CCRF-CEM leukemia, 106%. The growth with MOLT-4 leukemia is 99.5%.
Consider `O=S(=O)(NCCCNc1cc(-c2cn(-c3ccccc3)nc2-c2cccc(O)c2)ccn1)c1cccc(F)c1`, for which the growth was 9.95% (active) in the assay with HCT-15 colon; 8.11% (active) with HT29 colon; 49.5% in the assay on SNB-75 CNS; 81.6% with SNB-19 CNS; 40.1% with U251 CNS; 20% with SK-MEL-5 melanoma. Further, the growth was 50.5% in the assay on UACC-62 melanoma; 13.7% in the assay with LOX IMVI melanoma; 44.3% with SK-MEL-28 melanoma; 66.3% in the assay with SK-MEL-2 melanoma; 39% in the assay on EKVX NSCLC; 65.9% in the assay with SN12C renal. For the same compound, the growth is 35.6% in the assay on UO-31 renal; 58.9% in the assay with TK-10 renal; 43.7% in the assay on ACHN renal; 41% in the assay on CAKI-1 renal; 46.6% in the assay on A498 renal; 36.3% in the assay with CCRF-CEM leukemia. Besides, the growth with MOLT-4 leukemia is 31%.
Turning to `COc1ccc(NC(=O)/N=c2\oc3c(OC)cccc3cc2-c2cc3ccccc3[nH]2)cc1`, the growth with HCT-15 colon is 73.3%; with HT29 colon, 57.7%; with SNB-75 CNS, -8.95% (active); in the assay on SNB-19 CNS, 36.2%; with U251 CNS, 34.1%; with SK-MEL-5 melanoma it was 60.6%. In addition, the growth with UACC-62 melanoma is 65.6%; in the assay with LOX IMVI melanoma, 73.1%; in the assay with SK-MEL-28 melanoma it was 81.9%; in the assay with SK-MEL-2 melanoma, 75.9%; in the assay on EKVX NSCLC, 72.3%; in the assay with SN12C renal, 78.1%. The growth in the assay with UO-31 renal is 90.4%; with TK-10 renal it was 42%; in the assay on ACHN renal it was 34.9%; with CAKI-1 renal, 49%; in the assay on A498 renal, 75%.
`COc1cc(CCn2nnc3c(Nc4ccc(N5CCOCC5)cc4)ncnc32)cc(OC)c1`: the growth in the assay on HCT-15 colon is 93.6%; with HT29 colon, 99.3%; in the assay on SNB-75 CNS it was 94.2%; in the assay on SNB-19 CNS it was 93.3%; in the assay with U251 CNS it was 95.6%; with SK-MEL-5 melanoma it was 93.6%. Besides, the growth with UACC-62 melanoma was 91.5%; in the assay on LOX IMVI melanoma, 97.5%; in the assay with SK-MEL-28 melanoma, 97%; with SK-MEL-2 melanoma, 115%; in the assay with SN12C renal, 103%; in the assay on UO-31 renal, 86.9%. Also, the growth in the assay on TK-10 renal was 123%; in the assay with ACHN renal it was 97.4%; in the assay on CAKI-1 renal, 93.9%; in the assay with A498 renal, 80.4%; in the assay on CCRF-CEM leukemia, 84.5%; with MOLT-4 leukemia, 76.4%.
Consider `COc1cc(-c2n[nH]nc2-c2ccc3c(c2)OCCO3)cc(OC)c1OC`, for which the growth was 6.81% (active) with HCT-15 colon; -12.7% (active) with HT29 colon; 25.4% with SNB-75 CNS; 42.6% in the assay with SNB-19 CNS; -27.3% (active) with U251 CNS; -39.5% (active) in the assay on SK-MEL-5 melanoma. For the same compound, the growth in the assay on UACC-62 melanoma was 27%; in the assay with LOX IMVI melanoma, 15.2%; with SK-MEL-28 melanoma, 38.9%; with SK-MEL-2 melanoma it was 26.6%; in the assay on SN12C renal, 31%; in the assay with UO-31 renal it was 27.1%. Moreover, the growth with TK-10 renal is 52.4%; in the assay with ACHN renal, 12.3%; in the assay with CAKI-1 renal, 18.4%; in the assay with A498 renal, -14.6% (active); in the assay with MOLT-4 leukemia, 5.49% (active).
Regarding `O=C(CNc1ccc(Cl)cc1)Nc1ccc(-c2nc3ccccc3s2)cc1`, the growth with HCT-15 colon was -13.9% (active); with HT29 colon, 47.9%; in the assay with SNB-75 CNS, 60.1%; in the assay on SNB-19 CNS it was 63.6%; with U251 CNS, 26.3%; in the assay on SK-MEL-5 melanoma it was 25%. Further, the growth was 30.1% in the assay on UACC-62 melanoma; -41% (active) in the assay on LOX IMVI melanoma; 99.5% with SK-MEL-28 melanoma; 78.5% in the assay with SK-MEL-2 melanoma; 46.8% in the assay on SN12C renal; 65% with UO-31 renal. Besides, the growth was 118% in the assay with TK-10 renal; 22.8% with ACHN renal; 20.2% in the assay with CAKI-1 renal; 3.22% (active) in the assay on CCRF-CEM leukemia; 4.4% (active) in the assay with MOLT-4 leukemia.
As for `CCNc1nc(N2CC(=O)Nc3cc(OC)ccc32)c2ccccc2n1`, the growth with HCT-15 colon is 6.11% (active); in the assay with HT29 colon, 0.723% (active); with SNB-75 CNS it was 24.7%; with SNB-19 CNS it was 19.2%; in the assay on PC-3 prostate it was 6.21% (active); in the assay on SK-MEL-5 melanoma, -81.6% (active). Moreover, the growth in the assay on UACC-62 melanoma was 9.13% (active); with LOX IMVI melanoma, 20.5%; in the assay on SK-MEL-28 melanoma, 45%; in the assay on SK-MEL-2 melanoma it was 31.6%; in the assay with EKVX NSCLC it was 12.8%; with SN12C renal, 27%. Also, the growth with UO-31 renal is 15.6%; in the assay with TK-10 renal, 21.3%; in the assay with ACHN renal it was 8.34% (active); in the assay with CAKI-1 renal, 22.6%; in the assay with A498 renal, -11.4% (active); with CCRF-CEM leukemia it was 26.8%. For the same compound, in the assay on MOLT-4 leukemia, the growth is 24.8%.
For the compound `COc1ccc(/C=c2\sc3n(c2=O)C2C(NN=3)N(C)C(=O)N2C)cc1` (configuration not stated), the growth in the assay on HCT-15 colon was 28.5%; in the assay with HT29 colon it was 8.76% (active); in the assay with SNB-75 CNS, -20.5% (active); with SNB-19 CNS it was 33.9%; in the assay on PC-3 prostate it was 25.4%; with SK-MEL-5 melanoma, 6.02% (active). Besides, the growth was 41.9% in the assay with UACC-62 melanoma; 44.3% with LOX IMVI melanoma; 54.7% in the assay on SK-MEL-28 melanoma; 39.6% in the assay on SK-MEL-2 melanoma; 56.7% in the assay on EKVX NSCLC; 42.3% with SN12C renal. The growth with UO-31 renal is 46.4%; in the assay with TK-10 renal it was 54.8%; in the assay with ACHN renal, 45%; in the assay on CAKI-1 renal it was 31.5%; in the assay with A498 renal it was -21.3% (active); with MOLT-4 leukemia it was 26.5%.
